# In PubChem BioAssay AID652057 (Broad Institute, 2013):
# The whole screen tested about 1,400 compounds, of which about 1,000 (71%) were called active. So high a share suggests a set chosen from earlier hits. Not all results are given here. Measured potencies and affinities stand elsewhere. A number with no mark means an inactive call. The rule behind the calls is not given here.
# Test: blockers of HIV-1 envelope-mediated cell-cell fusion – cherry-pick, dose response (AID 652057)
# Settings: HeLa-JRFL Env/CEM21 cell fusion, luciferase; series mostly up to 35 µM; activity change, negative = inhibition: at the top concentration
row,SMILES,"activity change, negative = inhibition"
1,CNC[C@H]1Oc2c(NC(=O)Nc3cccc4ccccc34)cccc2C(=O)N([C@H](C)CO)C[C@H]1C,91.9%
2,Cc1sc2ncnc(N3CCN(S(=O)(=O)c4ccc(Br)cc4)CC3)c2c1C,-29.8%
3,COc1cc(-c2cc(OC)c(O)c(OC)c2)cc(OC)c1O,19.2%
4,O=C(Nc1ccc(F)cc1)Nc1ccc2c(c1)[C@@H]1C[C@H](CC(=O)N3CCCCC3)O[C@H](CO)[C@@H]1O2,14%
5,COC(=O)C[C@H]1C=C[C@H](NC(=O)c2ccccn2)[C@@H](CO)O1,-11.4%
6,O=C(C[C@@H]1C=C[C@@H](NC(=O)c2ccccc2)[C@H](CO)O1)NCc1ccc(Oc2ccccc2)cc1,0.586%
7,COc1ccc(CCCC(=O)NCCc2ccccc2)c(C)c1,17.4%
8,COc1ccccc1-c1c(-c2ccc(O)cc2O)n[nH]c1C(F)(F)F,-6.28%
9,COCc1[nH]nc2c1C(c1ccc(F)cc1)N(Cc1ccccc1)C2=O (stereo not drawn),-0.755%
10,CCCCn1c(CN(C)Cc2ccccc2)nc2c1c(=O)n(C)c(=O)n2C,22.1%
11,CNc1nc2c(c(=O)n(C)c(=O)n2C)n1Cc1ccccc1,-3.85%
12,C=CCNc1nc2c(c(=O)n(C)c(=O)n2C)n1CCCCCC,-6.3%
13,CC(C)NC(=O)N(C)C[C@@H]1Oc2ccc(NC(=O)C3CC3)cc2CC(=O)N([C@@H](C)CO)C[C@@H]1C,-13.9%
14,CC(C)NC(=O)N(C)C[C@@H]1Oc2ccc(NC(=O)C3CC3)cc2CC(=O)N([C@H](C)CO)C[C@H]1C,7.6%
15,Cc1cc(Oc2ccc(C#N)cc2)nc(NCc2ccccc2)n1,-29.9%
16,c1ccc(CSc2nnc([C@@H]3CCCN3)o2)cc1,-13.3%
17,CCCCCn1c(C(C)NC(=O)CCC)nc2ccccc21 (stereo not drawn),-14.9%
18,COc1ccc(/C(C)=N/NC(=O)c2cccc(S(=O)(=O)N3CCCC3)c2)c(O)c1,-20.9% [at 8 µM]
19,COc1ccc(C(O)c2nc3ccccc3n2C)cc1OC (stereo not drawn),-14.2%
20,CCN1CCN(S(=O)(=O)c2ccc(Cl)c(C(=O)Nc3ccccc3N3CCCC3)c2)CC1,75.7%
21,CCNc1ncnc2c1cnn2C1CCCO1 (stereo not drawn),-3.45%
22,CCOc1ccccc1CNc1ncnc2ccc(-c3c(C)noc3C)cc12,-15.5%
23,Nc1ccc(O)cc1C(=O)OCC(=O)c1ccc(C2CCCCC2)cc1,-35.9%

row,SMILES,"activity change, negative = inhibition"
1,Cc1nc2ccccc2n1CC(=O)NCc1ccccc1,-34.9%
2,CC(C)CN(C(=O)c1ccc(S(=O)(=O)N2CCCCC2)cc1)C1CCS(=O)(=O)C1 (stereo not drawn),9.98%
3,CCCCCCCCCCOC(=O)Cn1c(COc2ccccc2OC)[n+](C)c2ccccc21,77.7% [at 16 µM]
4,CNC[C@@H]1Oc2c(N)cccc2C(=O)N([C@@H](C)CO)C[C@@H]1C,3.77%
5,Cc1ccc(-n2ncc3c(N4CCN(c5ccccc5)CC4)ncnc32)c(C)c1,0%
6,Cc1ccc2c(c1)c1c3n2CCN(CC(N)=O)C3CCC1 (stereo not drawn),10.7%
7,O=C(Nc1ccncc1)c1ccc(Cl)c(S(=O)(=O)N2CCc3ccccc32)c1,29%
8,CC(OC(=O)c1ccc(NC(=O)CC#N)cc1)C(=O)NCCC1=CCCCC1 (stereo not drawn),-18.1%
9,CC(=O)c1c(C)[nH]c(C(=O)OCCCCN2C(=O)c3ccccc3C2=O)c1C,-7.42%
10,CC(=O)c1c(C)[nH]c(C(=O)OCC(=O)Nc2c(C)cccc2C)c1C,-26.4%
11,COc1ccc(S(=O)(=O)N2CCCCC2)cc1NC(=O)CN(Cc1ccco1)Cc1ccco1,-39.4%
12,COc1ccc(S(=O)(=O)N2CCCCC2)cc1NC(=O)CCCOc1ccc(C)cc1,-19%
13,COc1ccccc1C(=O)Nc1ccc2c(c1)OC[C@H](C)N(C(C)=O)C[C@H](C)[C@H](OC)CN(C)C2=O,7.09%
14,COc1ccc(NC(=O)C(=O)NCC2CCCN2S(=O)(=O)c2cccs2)cc1 (stereo not drawn),38.8%
15,CNC[C@@H]1Oc2ccc(NS(C)(=O)=O)cc2CC(=O)N([C@H](C)CO)C[C@H]1C,-5.06%
16,O=C(CCNC(=O)c1ccc(Br)cc1)NNC(=O)COc1ccccc1F,22.9%
17,O=C(C[C@@H]1C[C@@H]2c3cc(NC(=O)C4CCOCC4)ccc3O[C@@H]2[C@H](CO)O1)NCc1ccccc1F,0.678%
18,O=C(C[C@@H]1C[C@@H]2c3cc(NC(=O)C4CCOCC4)ccc3O[C@@H]2[C@H](CO)O1)NCCc1ccccc1,20.6%
19,O=C(NCc1ccccc1)c1ccc(C(=O)NCc2ccccc2)cc1,-1.36%
20,CN(C)C(=O)C[C@H]1C[C@@H]2c3cc(NC(=O)NC4CCCCC4)ccc3O[C@@H]2[C@H](CO)O1,-22.3%
21,Cc1ccccc1-n1c(=O)c2ccccc2n2cnnc12,26.1%
22,Cc1ccc(NS(=O)(=O)c2cc(C(=O)N(C)C3CCN(C)CC3)ccc2Cl)cc1Cl,22.2%
23,Cc1nc2ccc(NC(=O)c3cc(S(=O)(=O)N(C)c4ccccc4)ccc3Cl)cc2s1,-12.3%

row,SMILES,"activity change, negative = inhibition"
1,Cc1ccc(-n2nc3c(c2NC(=O)c2ccco2)CS(=O)C3)cc1 (stereo not drawn),3.85%
2,CCN(CCn1cccn1)C(=O)CC1C(=O)NCCN1CCc1ccccc1 (stereo not drawn),49.2%
3,O=C(CC1C(=O)NCCN1Cc1cccc(F)c1)NC1CCCCC1 (stereo not drawn),24%
4,O=C(O)C[C@@H]1C=C[C@@H](NC(=O)Nc2ccccc2)[C@H](CO)O1,22.1%
5,COc1ccccc1S(=O)(=O)N[C@H]1CC[C@H](CC(=O)N2CCN(C)CC2)O[C@H]1CO,-7.18%
6,O=C(O)C[C@@H]1C=C[C@H](NC(=O)Nc2ccccc2)[C@H](CO)O1,38.8%
7,COc1ccccc1S(=O)(=O)N[C@H]1CC[C@@H](CC(=O)N2CCN(C)CC2)O[C@H]1CO,11.3%
8,Nc1ccn([C@@H]2O[C@H](C(=O)NCc3ccc4c(c3)OCO4)[C@@H](O)[C@H]2O)c(=O)n1,6.02%
9,Cc1ccc(S(=O)(=O)N[C@@H]2CC[C@H](CCNC(=O)c3ccccc3F)O[C@H]2CO)cc1,-20.1%
10,CCN(C1CCCCC1)S(=O)(=O)c1ccc(S(=O)(=O)NCc2ccncc2)cc1,-32.3%
11,CO[C@@H]1CN(C)C(=O)c2ccc(NS(C)(=O)=O)cc2OC[C@@H](C)N(C(=O)C2CCCCC2)C[C@H]1C,18.8%
12,CO[C@H]1CN(C)C(=O)c2ccc(NC(=O)Nc3cccc(F)c3)cc2OC[C@H](C)NC[C@H]1C,16.9%
13,CCCC(=O)Nc1ccc2c(c1)OC[C@H](C)N(C(=O)CN(C)C)C[C@@H](C)[C@H](OC)CN(C)C2=O,13.4%
14,CCCC(=O)Nc1ccc2c(c1)OC[C@@H](C)N(C(=O)CN(C)C)C[C@H](C)[C@@H](OC)CN(C)C2=O,-2.59%
15,CO[C@@H]1CN(C)C(=O)c2ccc(NC(C)=O)cc2OC[C@@H](C)N(Cc2cncnc2)C[C@@H]1C,-15.1%
16,CO[C@H]1CN(C)C(=O)c2cc(NC(=O)C3CCOCC3)ccc2OC[C@H](C)N(Cc2nccs2)C[C@H]1C,-5.78%
17,CO[C@H]1CN(C)C(=O)c2ccc(NC(=O)C3CC3)cc2OC[C@@H](C)N(C(C)=O)C[C@@H]1C,-6.82%
18,CO[C@H]1CN(C)C(=O)c2ccc(NC(=O)Nc3cccc(F)c3)cc2OC[C@@H](C)N(C(C)=O)C[C@H]1C,0.366%
19,CCCC(=O)Nc1ccc2c(c1)OC[C@H](C)N(Cc1ccncc1)C[C@H](C)[C@H](OC)CN(C)C2=O,-9.54%
20,CCC(=O)Nc1ccc2c(c1)C(=O)N(C)C[C@@H](OC)[C@H](C)CN(C(=O)CC)[C@@H](C)CO2,32.1%
21,N#Cc1ccc(CSc2nnc(COc3ccccc3)n2-c2ccccc2)cc1,-18%
22,Cc1ccc(S(=O)(=O)N(C)C[C@H]2Oc3ccc(NC(=O)Nc4cccc5ccccc45)cc3C(=O)N([C@H](C)CO)C[C@@H]2C)cc1,0.697%
